Sfp inh: inhibitors of Bacillus subtilis Sfp phosphopantetheinyl transferase; AID 1490; Q9F4F7; hit rate 3.5% among 310,000; Biochemical Sfp PPTase activity, qHTS; Potency, µM, actives largely listed as inhibitors;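 also: the enzyme is Sfp with the accession as filed and its product quenches rhodamine fluorescence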
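Buffer: 50 mM Hepes-Na pH 7.6, 10 mM MgCl2, 0.01% Nonidet P-40, 0.01% BSA. Enzyme 15 nM, pre-exposed to compound 15 min; substrates then added and fluorescence change tracked over 30 min.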
BAZ2B inh: inhibitors of human BAZ2B bromodomain. AID 504333. AlphaScreen BAZ2B-H3K14Ac peptide displacement. Potency, µM (highest dose often 114 µM), hits mostly inhibitors. hit rate 4.4% among 360,000. Q9UIF8; also: nearly all actives have a fitted effect of over 60% in size
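AlphaScreen luminescence quantifies BAZ2B engagement of H3K14Ac peptide; the protein and biotinylated peptide are both at 50 nM final, buffer PBS pH 7.4 with 0.01% Tween-20, all steps at room temperature.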
G9a block: inhibitors of human histone lysine methyltransferase G9a; Q96KQ7; Potency, µM (top dose mostly 102 µM), usual class: inhibitors; hit rate 8.8% among 350,000; G9a H3K9 monomethylation, AlphaScreen, 2 h; also: nearly all actives have a fitted effect of over 75% in size
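Using a bead-based AlphaScreen, monomethylated H3K9 product from 2 h room-temperature reactions (G9a 20 nM, peptide 500 nM, SAM 20 uM) was detected with 0.5 ug/mL rabbit anti-H3K9me1 antibody.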
JMJD2A Tudor: inhibitors of human JMJD2A Tudor domain; O75164; AlphaScreen JMJD2A-Tudor / H3K4me3 peptide binding; Potency, µM (top dose mostly 114 µM), actives largely listed as inhibitors; hit rate 4.4% among 390,000; AID 504339; also: nearly all actives have a fitted effect of over 50% in size
Target sequence (O75164 whole entry, looked up, the tested form may be a part): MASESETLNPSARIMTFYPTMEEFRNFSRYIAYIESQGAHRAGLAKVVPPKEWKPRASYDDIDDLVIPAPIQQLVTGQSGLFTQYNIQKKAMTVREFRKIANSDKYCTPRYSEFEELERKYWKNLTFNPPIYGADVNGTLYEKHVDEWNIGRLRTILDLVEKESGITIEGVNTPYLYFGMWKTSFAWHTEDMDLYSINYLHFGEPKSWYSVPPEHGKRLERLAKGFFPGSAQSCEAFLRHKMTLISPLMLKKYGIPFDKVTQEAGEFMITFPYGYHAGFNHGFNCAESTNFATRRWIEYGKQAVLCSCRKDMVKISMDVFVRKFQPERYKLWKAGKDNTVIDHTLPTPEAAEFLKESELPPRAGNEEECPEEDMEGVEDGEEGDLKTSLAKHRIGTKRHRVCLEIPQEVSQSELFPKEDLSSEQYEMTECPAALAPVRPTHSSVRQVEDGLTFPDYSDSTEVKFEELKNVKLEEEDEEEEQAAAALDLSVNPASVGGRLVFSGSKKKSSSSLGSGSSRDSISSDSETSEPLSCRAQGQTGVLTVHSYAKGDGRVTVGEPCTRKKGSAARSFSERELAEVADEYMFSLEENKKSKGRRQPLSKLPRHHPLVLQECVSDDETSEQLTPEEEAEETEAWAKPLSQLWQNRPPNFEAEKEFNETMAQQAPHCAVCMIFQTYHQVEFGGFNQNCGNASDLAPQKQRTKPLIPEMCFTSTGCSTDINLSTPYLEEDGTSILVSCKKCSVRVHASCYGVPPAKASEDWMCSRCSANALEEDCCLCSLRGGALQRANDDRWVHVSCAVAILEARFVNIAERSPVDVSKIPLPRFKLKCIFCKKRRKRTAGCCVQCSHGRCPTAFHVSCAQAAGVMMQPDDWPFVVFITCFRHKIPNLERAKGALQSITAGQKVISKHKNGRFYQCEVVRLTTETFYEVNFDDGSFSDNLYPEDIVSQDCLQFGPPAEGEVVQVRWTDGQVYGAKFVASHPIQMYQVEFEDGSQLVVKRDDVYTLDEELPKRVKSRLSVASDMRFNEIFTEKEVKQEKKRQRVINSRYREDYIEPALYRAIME
HP1b binding inh: HP1-beta chromodomain-methylated histone interaction inhibition. AlphaScreen HP1-beta / biotin-H3K9me3 peptide binding. Potency, µM (doses to about 114 µM), hits mostly inhibitors. hit rate 0.56% among 390,000. AID 540317; also: nearly all actives have a fitted effect of over 70% in size
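AlphaScreen: HP1-beta (50 nM) preformed 30 min with biotin-H3(1-18)K9me3 peptide (50 nM) in PBS pH 7.4, 0.01% Tween-20. Compound added for 30 min at RT, then streptavidin donor/nickel chelate acceptor beads (10 ug/mL) for 30 min.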
Each line names hits and unclear results; the compound was inactive in the other large screens. Most compounds without a hit are left out; they make up all but 12% or so of the library. Calls follow the shape of the dose curve; as a rule, active = well fitted curve in the direction sought with a large enough effect; inconclusive = small, poorly fitted or top-dose-only effect, or another doubt; inactive = no such curve, though single readings can be large; an effect the other way counts as inactive or inconclusive.

COC(=O)CCC(=O)OC1(C)C(=O)C2=CN(C(CO)CO)C(c3ccc(OC)cc3)=CC2=C(Br)C1=O (centres undefined)	BAZ2B inh inconclusive (no result: JMJD2A Tudor, HP1b binding inh)
COc1ccccc1OCCn1ccnc1	BAZ2B inh inconclusive, JMJD2A Tudor 3.5µM, HP1b binding inh inconclusive (no result: G9a block)
C=CCOc1cccc(C2C(C(=O)c3ccco3)=C(O)C(=O)N2Cc2ccco2)c1 (centres undefined)	Sfp inh inconclusive, G9a block 45µM
CCOC(=O)N1CCC(NC(=O)c2cnn3c2NC(c2ccco2)CC3C(F)(F)F)CC1 (centres undefined)	Sfp inh 56µM, G9a block inconclusive
CC(Oc1ccc(Cl)cc1)C(=O)NNC(=S)NC(=O)c1ccco1 (centres undefined)	G9a block 11µM
Cc1ccc(N2CCN(C(=O)Cn3ncc4c([nH]c5ccc(C)cc54)c3=O)CC2)c(C)c1	none (no result: Sfp inh)
Cc1cccc(N2CCC(N=CN(C)C)=N2)c1	Sfp inh inconclusive, G9a block 4µM, JMJD2A Tudor inconclusive
COc1ccc(-n2c(C)c3c(OC)cccc(=O)c3c2C)cc1	BAZ2B inh inconclusive, G9a block inconclusive
C=CC[C@@H](CC(=O)NCCO)C(=O)N[C@H](C)COC(=O)[C@@H](CC=C)Cc1ccc(F)cc1	none (no result: Sfp inh, BAZ2B inh, G9a block)
Fc1c(F)c(F)c(N/N=C/c2c[nH]c3ccccc23)c(F)c1F	BAZ2B inh inconclusive, G9a block inconclusive, JMJD2A Tudor inconclusive
CC(C)(C)c1ccc(NC(=O)C2=CN3CCS(=O)(=O)N=C3C=C2)cc1	G9a block 7.08µM (no result: Sfp inh)
Cc1cc(O)c(-c2cc(O)c(C)cc2O)cc1O	Sfp inh 2.5µM, BAZ2B inh 50µM, G9a block 2µM, JMJD2A Tudor 5µM, HP1b binding inh 1.8µM
O=S(=O)(c1ccccc1)N1CCC(N2CCCCCC2)CC1	BAZ2B inh inconclusive, G9a block inconclusive, JMJD2A Tudor 4µM, HP1b binding inh inconclusive
CCC(c1nnnn1C1CCCC1)N1CCN(c2ccccc2F)CC1 (centres undefined)	none
CSc1nsc(/C=C/Nc2cccc(Cl)c2)c1C#N	BAZ2B inh inconclusive, G9a block 10µM, JMJD2A Tudor inconclusive
O=C(Cc1cnn(-c2ccccc2)c1)c1ccc(O)c(O)c1O	Sfp inh 32µM, BAZ2B inh inconclusive, G9a block 13µM, JMJD2A Tudor inconclusive, HP1b binding inh inconclusive
S=C(Nc1ccc(Oc2ccccc2)cc1)NC1CCCCCC1	G9a block 44.7µM
CCc1ccc(C2CC(=O)Nc3cc4c(cc32)OCO4)cc1 (centres undefined)	G9a block inconclusive (no result: Sfp inh)
COc1cccc(C(=O)NC(=S)Nc2ccccc2N2CCOCC2)c1	JMJD2A Tudor inconclusive, HP1b binding inh inconclusive
COc1cccc(-c2nc(CS(=O)(=O)CC(=O)Nc3ccc(C)c(Cl)c3)c(C)o2)c1	none (no result: Sfp inh)
CCN(CCn1cccn1)Cc1c(C(=O)N2CCCCCCC2)nc2ccc(Cl)cn12	G9a block 79µM
O=C(O)c1cccc(N2C(=O)c3cccnc3C2=O)c1	none
COc1cccc(NC(=O)c2cccnn2)c1	none
CC(C)CN(CC(C)C)C(=O)c1cccc(S(=O)(=O)N2CCc3ccccc32)c1	G9a block 79µM, JMJD2A Tudor 45µM
CCN(CC(=O)Nc1cccc(S(=O)(=O)N(C)c2ccccc2)c1)Cc1ccccc1	none (no result: Sfp inh)
CCOc1ccccc1NC(=O)CN1Cc2ccccc2C1=O	none (no result: Sfp inh)
CCOC(=O)c1ccc(N2C(=O)CC(SCC(=O)Nc3ccc(S(N)(=O)=O)cc3)C2=O)cc1 (centres undefined)	G9a block 31.6µM
Cc1[nH]n(-c2ccccc2)c(=O)c1N=Nc1ccc2c(c1)OCO2	BAZ2B inh 1.8µM, G9a block 3.2µM, JMJD2A Tudor inconclusive
COc1ccc(C2C(C#N)=C(C)NC3=C2C(=O)c2ccccc23)cc1 (centres undefined)	BAZ2B inh inconclusive, G9a block inconclusive, JMJD2A Tudor inconclusive
COc1ccc(-n2nc(C(=O)NCC(=O)Nc3cccc(Cl)c3)c3ccccc3c2=O)cc1OC	Sfp inh 56µM
CNC(=S)N1N=C(c2ccc(Br)cc2)CC1c1ccc(N(C)C)cc1 (centres undefined)	BAZ2B inh 10µM, G9a block 7.94µM, JMJD2A Tudor 11.2µM, HP1b binding inh inconclusive
O=c1cc(-c2ccc(O)c(O)c2)oc2cc(O[C@@H]3O[C@H](CO)[C@@H](O)[C@H](O)[C@H]3O)cc(O)c12	JMJD2A Tudor 13µM (no result: BAZ2B inh, G9a block)
O=C(CSc1ncnc2scc(-c3ccccc3)c12)N1CCN(Cc2ccc3c(c2)OCO3)CC1	BAZ2B inh inconclusive, G9a block 44.7µM, JMJD2A Tudor inconclusive, HP1b binding inh inconclusive
COc1ccc(OCCCn2ccnc2)cc1	Sfp inh inconclusive, BAZ2B inh 22µM, JMJD2A Tudor 0.89µM, HP1b binding inh 16µM
O=S(=O)(Nc1ccc2nc(-c3ccc(Br)o3)[nH]c2c1)c1ccccc1	Sfp inh 50µM, BAZ2B inh inconclusive (no result: JMJD2A Tudor, HP1b binding inh)
CCc1ccc(NC(=O)Cn2c(=O)n(CCCCC(=O)NCCc3ccccc3)c(=O)c3ccccc32)cc1	none (no result: Sfp inh)
Nc1cc(=O)[nH]c(SCC(=O)Nc2nc3ccc([N+](=O)[O-])cc3s2)n1	BAZ2B inh inconclusive, G9a block 39.8µM (no result: JMJD2A Tudor, HP1b binding inh)
CCOC(=O)OCC1OC(c2ccc(C(C)=O)cc2)C=CC1Oc1ccc(-c2ccccc2)cc1 (centres undefined)	none (no result: BAZ2B inh, G9a block, JMJD2A Tudor, HP1b binding inh)
O=C(CN1CSCC1=O)N1CCN(S(=O)(=O)c2cc(C(F)(F)F)ccc2Cl)CC1	none (no result: Sfp inh)
CCCN1CCN(C(=O)Cn2ncc3c4ccccc4n(Cc4cccc(Cl)c4)c3c2=O)CC1	none (no result: Sfp inh)
Cc1c(-c2nsc(NC(=O)c3ccccc3)n2)nnn1-c1ccc(C(F)(F)F)c(Cl)c1	none (no result: Sfp inh)
CN(Cc1ccccc1)C(=O)COC(=O)c1cc(=O)[nH]c2ccccc12	none (no result: Sfp inh, BAZ2B inh, G9a block)
CC(O)(C#CCN1CCOCC1)c1ccccc1 (centres undefined)	G9a block 40µM

Source: PubChem BioAssay (National Center for Advancing Translational Sciences (NCATS))
